# Screening data (PubChem BioAssay)
# PAFAH1B2 inh – PAFAH1B2 enzyme inhibitors, primary screen, biochemical, fluorescence polarization, human; Platelet-activating factor acetylhydrolase IB subunit alpha2 (Homo sapiens), P68402; recombinant PAFAH1B2, FP-rhodamine activity probe; inhibition, % at 3.39 µM; 340,000 tested, 1.2% active; AID 492953, 2010;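 active means inhibition above the mean of all tested compounds plus 3 SD, cut at about 24% in these data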;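 further: 0% = enzyme with DMSO and 100% = wells lacking PAFAH1B2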
# Target sequence (P68402 whole entry, looked up): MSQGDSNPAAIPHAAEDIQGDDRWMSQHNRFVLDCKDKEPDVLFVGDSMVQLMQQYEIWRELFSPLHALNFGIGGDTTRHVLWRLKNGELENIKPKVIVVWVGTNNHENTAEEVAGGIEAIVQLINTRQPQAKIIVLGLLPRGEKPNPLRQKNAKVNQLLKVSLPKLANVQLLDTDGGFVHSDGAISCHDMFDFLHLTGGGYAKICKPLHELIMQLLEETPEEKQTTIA
# PAFAH2 FP inh – PAFAH2 enzyme inhibitors, primary screen, biochemical, fluorescence polarization, human; Platelet-activating factor acetylhydrolase 2, cytoplasmic (Homo sapiens), Q99487; recombinant PAFAH2, FP-rhodamine activity probe; inhibition, % at 3.39 µM; 340,000 tested, 0.99% active;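 active means inhibition above the mean over all tested compounds plus 3 SD, cut at about 30% in these data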;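 further: inhibitors block probe labeling of enzyme so polarization drops; 0% = enzyme with DMSO and 100% = wells lacking PAFAH2 protein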
# PAFAH1B3 FP inh – PAFAH1B3 enzyme inhibitors, primary screen, biochemical, fluorescence polarization, human. Platelet-activating factor acetylhydrolase IB subunit alpha1 (Homo sapiens), Q15102. AID 492972, 2010. inhibition, % at 3.39 µM. recombinant PAFAH1B3, FP-rhodamine probe. 340,000 tested, 0.28% active;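 active means inhibition above the screen-wide average of all tested compounds plus 3 SD, cut at about 25% in these data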;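 further: 0% = enzyme with DMSO only and 100% = wells lacking PAFAH1B3 protein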
# Target sequence (Q15102 whole entry, looked up): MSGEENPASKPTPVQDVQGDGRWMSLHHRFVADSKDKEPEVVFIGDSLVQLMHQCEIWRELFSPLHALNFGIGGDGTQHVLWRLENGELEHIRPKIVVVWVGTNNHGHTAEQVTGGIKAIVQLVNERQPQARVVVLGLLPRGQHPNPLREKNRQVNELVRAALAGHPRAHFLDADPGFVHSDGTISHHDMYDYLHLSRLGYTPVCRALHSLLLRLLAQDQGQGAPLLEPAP
# pPAFAH inh – pPAFAH enzyme inhibitors, primary screen, biochemical, fluorescence polarization, human; inhibition, % at 3.39 µM; Platelet-activating factor acetylhydrolase (Homo sapiens), Q13093; recombinant pPAFAH, FP-rhodamine probe fluorescence polarization; 330,000 tested, 1.5% active;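 active means inhibition above the mean inhibition across the screen plus 3 SD, cut at about 25% in these data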;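 further: inhibitors block binding of the rhodamine activity-based probe so polarization drops; 0% = enzyme with DMSO and 100% = wells lacking pPAFAH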
# DAGLB inhibitor – DAGLB lipase inhibitors, primary screen, biochemical, fluorescence, HTS. HEK293T DAGLB membrane lysate, EnzChek fluorogenic substrate. inhibition, % at 5.17 µM. 340,000 tested, 0.059% active; in the data active means inhibition above about 34%;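 further: 0% = enzyme with vehicle and 100% = wells lacking enzyme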
# HTRA1 inh – HTRA1 serine protease inhibitors, primary screen, biochemical, fluorescence polarization, HTS; 340,000 tested, 0.5% active; Q92743; recombinant HTRA1, FP-rhodamine activity-based probe; inhibition, % at 5.96 µM; in the data active means inhibition above about 36%;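 further: 0% = enzyme with DMSO and 100% = wells lacking enzyme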
# pPAFAH confirm – pPAFAH (PLA2G7) enzyme inhibitors, confirmation, biochemical, fluorescence polarization, human; shares compounds with pPAFAH inh; recombinant pPAFAH, FP-Rh probe fluorescence polarization; inhibition, % at 3.39 µM; 2,300 tested, 72% active; AID 463230, 2010;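 active means mean inhibition of the triplicate above the hit cutoff set for the earlier primary screen, cut at about 25% in these data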;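 further: 0% = enzyme with DMSO and 100% = wells lacking pPAFAH enzyme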
# Active calls of the source: *; · = not tested or not shown. An excerpt weighted towards active compounds, which were near 2.8% of everything screened.
SMILES,PAFAH1B2 inh,PAFAH2 FP inh,PAFAH1B3 FP inh,pPAFAH inh,DAGLB inhibitor,HTRA1 inh,pPAFAH confirm
Cc1ccccc1-n1c(O)c(/C=N/NC(=O)c2ccncc2)c(=O)[nH]c1=O,1,3,7,4,2,3,·
CC(=NCCC(c1ccccc1)c1ccccc1)c1c(O)n(C)c(=O)n(C)c1=O,2,-8,4,3,-1,-3,·
CN1CCC(c2c[nH]c3ccccc23)C1 (configuration not stated),7,8,8,44*,-4,4,4
O=c1[nH]c(=S)n(-c2ccc(Br)cc2)c(O)c1C=Nc1ccc(N2CCOCC2)cc1,2,10,-1,57*,5,22,33*
Cn1cccc1/C=C1/C(=O)NC(=S)N(Cc2ccc(F)cc2)C1=O,55*,44*,3,61*,26,45*,45*
CCOc1ccc(-n2c(O)c(C=Nc3ccc(N4CCOCC4)cc3)c(=O)[nH]c2=O)cc1,3,-7,-1,2,2,4,·
O=C(Cn1nc(-c2ccc(Cl)cc2)ccc1=O)N1CCC2(CC1)OCCO2,-1,-1,-2,18,0,1,·
Cc1ccc(-n2c(=S)[nH]c3ccccc3c2=O)cc1C,·,·,·,·,1,-7,·
COc1ccc(S(=O)(=O)N2CC3CC(C2)c2cccc(=O)n2C3)cc1 (configuration not stated),0,-2,4,2,1,4,·
O=[N+]([O-])c1ccc(N2CCCCCC2)c2nonc12,9,4,-15,12,-60,15,·
COc1ccc(OC)c(N2C(=O)NC(=O)/C(=C\c3ccc([N+](=O)[O-])s3)C2=O)c1,47*,54*,61*,64*,11,31,69*
COc1cc2c(cc1OC)-c1c(OC)c(OC)c(OC)c3ccnc(c13)C2=O,·,·,·,38*,·,·,19
CC(C)c1ccc(-n2c(O)c(/C=N/NC(=O)c3ccccc3O)c(=O)[nH]c2=S)cc1,-8,-18,-13,47*,18,18,45*
Cc1cc2c(C(F)(F)F)cc(=O)oc2c2c1NCCC2,-2,0,9,1,-13,-1,·
CN(C)C1C(=O)C(C(N)=O)=C(O)C2(O)C(=O)C3=C(O)c4c(O)cccc4C(C)(O)C3CC12 (configuration not stated),6,-9,7,36*,1,9,-1
N#Cc1ccccc1Cn1cc(C(=O)c2ccco2)c2ccccc21,-2,3,2,72*,-4,-11,77*
Cc1nc2ccccc2c(=O)n1-c1ccc(Br)cn1,·,·,·,1,·,·,·
O=c1[nH]c(=S)[nH]c(O)c1N=Nc1cc(S(=O)(=O)Nc2ccc(Cl)cc2)ccc1Cl,21,24,43*,49*,33,0,95*
CC1CCCC(NC(=O)COC(=O)Cc2ccccc2)C1C (configuration not stated),5,25,-3,40*,1,-5,39*
COc1ccc(CNCCc2c(C)[nH]c3ccc(OC(F)(F)F)cc23)c(OC)c1,5,4,5,4,2,8,·
O=C(c1ccco1)c1cn(Cc2ccccc2Cl)c2ccccc12,-2,-3,9,74*,-5,-52,76*
Cc1ccc(-c2nn(Cc3ccccc3)cc2C(=O)O)cc1,3,-8,-1,3,-3,1,·
O=C(COC(=O)Cc1ccccc1)Nc1ncc(Cl)cc1Cl,-2,0,4,35*,0,4,23
COc1ccc2c(c1O)C13CCN(C)C(C2)C1CCC(=O)C3 (configuration not stated),·,·,·,1,·,·,·
CC(=O)N1CCN(c2ccc(N=Cc3c(O)n(-c4ccc(Cl)cc4)c(=O)[nH]c3=O)cc2)CC1,6,-2,5,41*,5,24,17
SMILES,PAFAH1B2 inh,PAFAH2 FP inh,PAFAH1B3 FP inh,pPAFAH inh,DAGLB inhibitor,HTRA1 inh,pPAFAH confirm
CCc1c(C)nc(N)nc1N1N=C1SCCOc1ccccc1,5,2,10,3,-1,1,·
COc1ccc2c3c1OC1[C@H](O)CCC4[C@@H](C2)N(C)CC[C@]314 (some centres not stated),0,2,5,35*,0,-3,2
O=[N+]([O-])/C=C1\NCCN1Cc1ccc(Cl)nc1,-3,-2,-6,1,1,-1,·
CC1CCSP(=O)(Oc2ccccc2)O1 (configuration not stated),6,7,9,1,3,1,·
CS(=O)(=O)NNP(=O)(NNS(C)(=O)=O)NC(=O)c1ccccc1,-5,2,0,2,-3,3,·
Cc1ccccc1-n1c(O)c(C=Nc2ccc(N(C)C)cc2)c(=O)[nH]c1=O,5,4,3,46*,0,35,1
CCCCCCCCN=Cc1c(O)[nH]c(=O)[nH]c1=O,·,·,·,62*,·,·,1
O=C1NC(=O)N(c2ccccc2)C(=O)/C1=C\c1ccc([N+](=O)[O-])s1,·,·,·,56*,·,·,46*
O=[N+]([O-])c1ccc(NCc2ccccc2)c2nonc12,·,·,·,47*,·,·,41*
CCCCN1C(=O)/C(=C/c2ccc(N(C)C)cc2)C(=O)N(Cc2ccco2)C1=O,-13,-24,-32,36*,13,-69,-1
O=C(CSC1c2ccccc2-c2ccccc21)N/N=C/c1ccccc1O,0,10,11,-1,7,-33,·
N/C(=N\N=C/c1ccc(-c2ccc(O)c(C(=O)O)c2)o1)N[N+](=O)[O-],11,12,30*,50*,4,5,35*
O=C(NC1CN2CCC1CC2)c1ccc(-c2ccc([N+](=O)[O-])cc2)o1 (configuration not stated),-8,8,6,5,1,1,·
COc1ccc(/C=N/N=C(/N)N[N+](=O)[O-])c(OC)c1,3,4,1,3,-2,0,·
CN1CCN(c2nc3ccccc3c(=O)n2-c2ccccc2)CC1,-1,-3,6,0,1,7,·
C=C(COC(=O)CCC(=O)O)CC1CC(O)[C@]2(C)OC3CC4OC5C[C@]6(C)O[C@]7(C)CCC8OC9C[C@]%10(C)OC%11C(C)=CC(=O)OC%11CC%10OC9C[C@@H](C)C8OC7CC6O[C@]5(C)C/C=C\C4OC3CC2O1 (some centres not stated),0,3,-2,7,-3,0,·
